Where a name gives a salt, the structure may show the parent alone. Unmarked numbers belong to inactive results.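 How the source made its calls: active = log2 fold change beyond 2 SD from the library mean after excluding viability outliers; inactive = within 2 SD.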

The values below come from the supplement of paper PMC11624193, “Coupling cellular drug-target engagement to downstream pharmacology with CeTEAM” (Nature Communications, 2024).

The target in this assay is PARP1 L713F-nLuc biosensor (HCT116) (UniProt P09874). In words: PARP1 L713F-nLuc/akaLuc ratio relative to DMSO control (biosensor stabilization) (fold change); higher = more PARP1 biosensor stabilization (target engagement / stabilizer), active = hit call of the paper. Conditions: stock concentration (mM; final µM = stock mM x 1): 10; 24 h.
PARP1 L713F-nLuc biosensor (HCT116), sequence (P09874 whole entry L713F, looked up): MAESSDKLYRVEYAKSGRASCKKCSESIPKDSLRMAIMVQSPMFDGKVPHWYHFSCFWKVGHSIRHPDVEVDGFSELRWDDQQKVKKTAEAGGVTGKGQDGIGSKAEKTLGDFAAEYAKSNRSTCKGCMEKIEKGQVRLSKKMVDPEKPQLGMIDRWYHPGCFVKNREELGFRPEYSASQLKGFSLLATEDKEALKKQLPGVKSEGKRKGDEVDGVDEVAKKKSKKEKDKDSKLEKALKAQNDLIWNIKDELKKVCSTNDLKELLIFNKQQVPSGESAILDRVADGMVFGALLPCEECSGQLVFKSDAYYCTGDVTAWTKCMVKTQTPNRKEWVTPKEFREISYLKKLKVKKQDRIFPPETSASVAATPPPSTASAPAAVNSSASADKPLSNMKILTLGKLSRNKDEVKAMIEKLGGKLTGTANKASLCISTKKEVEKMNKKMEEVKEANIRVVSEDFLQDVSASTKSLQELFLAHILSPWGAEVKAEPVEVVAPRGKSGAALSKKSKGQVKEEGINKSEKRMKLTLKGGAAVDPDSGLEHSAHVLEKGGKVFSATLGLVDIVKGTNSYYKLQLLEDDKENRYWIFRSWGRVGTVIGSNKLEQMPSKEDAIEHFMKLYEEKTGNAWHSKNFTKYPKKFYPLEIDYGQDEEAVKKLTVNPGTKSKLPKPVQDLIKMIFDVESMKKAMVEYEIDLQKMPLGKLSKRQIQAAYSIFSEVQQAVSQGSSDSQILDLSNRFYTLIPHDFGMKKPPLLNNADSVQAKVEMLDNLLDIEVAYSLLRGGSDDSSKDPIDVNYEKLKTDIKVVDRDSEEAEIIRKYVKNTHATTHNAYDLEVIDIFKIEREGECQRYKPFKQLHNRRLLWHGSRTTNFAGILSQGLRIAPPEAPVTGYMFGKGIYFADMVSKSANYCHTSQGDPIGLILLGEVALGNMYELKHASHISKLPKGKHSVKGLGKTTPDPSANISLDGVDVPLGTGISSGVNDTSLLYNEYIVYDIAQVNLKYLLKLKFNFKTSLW
Take `CCCOc1ccn2c(C(C)=O)cc(-c3cccc(OC)c3)c2c1`: the “PARP1 L713F-nLuc/akaLuc ratio” value is 1.56.
Under `O=C(/C=C/N1C[C@H]2C[C@@H]1CN2c1ccccn1)c1ccccc1O` stands 1.3; under `Nc1nc(N)c2nc(-c3cccc(O)c3)c(-c3cccc(O)c3)nc2n1`, 1.46; under `O=C1c2ccccc2C(=O)c2c(NCCc3ccc(O)cc3)ccc(NCCc3ccc(O)cc3)c21`, 0.91.
To `C[C@@H](Oc1cc(-n2cnc3ccc(CN4CCN(C)CC4)cc32)sc1C(N)=O)c1ccccc1C(F)(F)F` belongs 0.601; to `COc1cc(C(=O)Nc2ccccc2-c2cn3c(CN4CCNCC4)csc3n2)cc(OC)c1OC`, 0.569.
As to `CC(C)(O)[C@H]1CC[C@H](Nc2ccc3ncc(-c4cccc(C(F)(F)F)c4)n3n2)CC1`, the “PARP1 L713F-nLuc/akaLuc ratio” value was 0.732.
Under `N#Cc1cc(F)cc(Oc2ccc(S(=O)(=O)C(F)F)c3c2CC(F)(F)C3O)c1` (racemic) stands 0.759; under `CNC(=O)c1cc(COc2nnc(Nc3ccc(Cl)cc3)c3ccoc23)ccn1` [Telatinib], 1.17.
Under `COc1c(O)cc2oc(-c3ccc(O)cc3)cc(=O)c2c1O` [Hispidulin] stands 0.723.
Under `COC(=O)c1ccc2c(c1)[nH]c1ncnc(NCCCN3CCCCC3)c12` stands 1.02; under `CO[C@H]1CNC[C@@H](OCC2CCC(F)(F)CC2)[C@@H]1Nc1ncc(-c2cncc(C)c2)c2cc(C)c(=O)[nH]c12`, 1.63; under `Cc1nc(Nc2n[nH]c3c2CN(C(=O)N[C@H](CN(C)C)c2ccccc2)C3(C)C)c2sccc2n1`, 5.51 (active).
Consider `C[C@@H](Nc1cc(F)cc(F)c1)c1cc(C(=O)N(C)C)cc2c(=O)cc(N3CCOCC3)oc12`, for which the “PARP1 L713F-nLuc/akaLuc ratio” value was 0.667.
To `CC(C)(C#N)c1cc(Cn2cncn2)cc(C(C)(C)C#N)c1` [Anastrozole] belongs 0.888.
`CNC(=O)N1N=C(c2ccc(N3CCN(C)CC3)cc2)c2cc(OC)c(OC)cc2C[C@H]1C`: the “PARP1 L713F-nLuc/akaLuc ratio” value is 1.27.
Under `CC[C@H](C)C(=O)O[C@H]1C[C@@H](C)C=C2C=C[C@H](C)[C@H](CC[C@@H]3C[C@@H](O)CC(=O)O3)[C@H]21` [Lovastatin] stands 0.643; under `Nc1cccc(Nc2ncc(-c3ccc(Cl)cc3)o2)c1`, 0.952; under `Cn1cc(C2=C(c3c4n(c5ccccc35)CCC(CN)C4)C(=O)NC2=O)c2ccccc21` (configuration not stated) [Bisindolylmaleimide X (hydrochloride)], 0.725.
Under `O=c1[nH]c(=O)n([C@H]2C[C@H](O)[C@@H](CO)O2)cc1C(F)(F)F` [Trifluridine] stands 0.548; under `O=C(Nc1ccccc1-c1cn2c(CN3CC[C@@H](O)C3)csc2n1)c1ccc2ccccc2c1`, 0.641; under `CN(C)C(=N)NC(=N)N` [Metformin], 1.5.
As to `N#Cc1ccc2ncnc(NCCc3ccccc3)c2c1` [Senexin A], the “PARP1 L713F-nLuc/akaLuc ratio” value was 1.24.
On to `O=C(O)CCNc1cc(N2CCc3ccccc3CC2)nc(-c2ccccn2)n1`, for which the “PARP1 L713F-nLuc/akaLuc ratio” value is 0.92.
Consider `O=C(O)C(Cc1c[nH]c2ccccc12)N1C(=O)c2ccccc2C1=O` (configuration not stated), for which the “PARP1 L713F-nLuc/akaLuc ratio” value was 1.39.
Under `O=C(O)c1cccc(CN2C(=O)/C(=C(\c3ccccc3)c3ccc(Cl)cc3)c3ccccc32)c1` stands 1.18.
`O=C(O)CC1CC(c2ccccc2)=NO1` (configuration not stated): the “PARP1 L713F-nLuc/akaLuc ratio” value was 1.72.
In the case of `Cc1ccc(F)c(NC(=O)Nc2ccc(-c3cccc4[nH]nc(N)c34)cc2)c1` [Linifanib (ABT-869)], the “PARP1 L713F-nLuc/akaLuc ratio” value was 3.59 (active).
To `C[C@H]1CNCCCN1S(=O)(=O)c1cccc2cncc(F)c12` [Ripasudil (K-115) hydrochloride dihydrate] belongs 1.12; to `CC(=O)c1c(C)cc2cccc(O)c2c1O` [Nepodin], 0.91; to `CNCc1ccc(-c2[nH]c3cc(F)cc4c3c2CCNC4=O)cc1` [Rucaparib], 5.36 (active).
Under `CC(=O)Nc1ccc(NC(=S)NC(=O)c2ccc(C(C)(C)C)cc2)cc1` [Tenovin-1] stands 0.509.
Under `NC(=O)NO` [Hydroxyurea] stands 0.953.
For the molecule `CC(=O)N[C@@H](CCCCN)C(=O)Nc1ccc2c(C)cc(=O)oc2c1`, the “PARP1 L713F-nLuc/akaLuc ratio” value was 0.736.
To `O=C(Nc1ccc(-c2ccnc(Nc3ccc(N4CCOCC4)cc3)n2)cc1)C1CCCN1` (configuration not stated) belongs 0.659.
In the case of `O=C(O)Cn1nnc(-c2ccc(CN(CCCCOc3ccc(CN4CCCC4)cc3)CCc3ccccc3)cc2)n1`, the “PARP1 L713F-nLuc/akaLuc ratio” value was 1.04.
On to `CN(C)C(=O)/C(C#N)=C/c1ccc(-c2nc3cnc4[nH]ccc4c3n2C2CCCCC2)o1`, for which the “PARP1 L713F-nLuc/akaLuc ratio” value is 1.08.
